This note sets out measurements from the antibiotic and cytotoxicity screens of Wong et al. (2023).

Out of some 39,000 compounds screened, about 3,300 (8.5%) were called active. Shown is part of a subset that was picked to be rich in actives.

This test concerns HepG2. Nature of the test: cytotoxicity call (relative viability < 0.9). As to conditions: 10 µM.
On to `Cc1ccc(S(=O)(=O)Nc2ccc3c(c2)CC(=O)N([C@H](C)CO)C[C@@H](C)[C@H](CN(C)C(=O)Nc2cccc4ccccc24)O3)cc1`, for which the cytotoxicity call was “inactive”.
On to `CC(C)CCCC(C)C1CCC2C3CCC4CC(O)CCC4(C)C3CCC12C` (stereo not drawn) [5alpha-CHOLESTANOL ], for which the cytotoxicity call was “inactive”.
The value for `CC(=O)OC1(C(C)=O)CCC2C3CC(C)C4=CC(=O)CCC4(C)C3CCC21C` (centres undefined) was “inactive”; that for `C[C@H](CO)N1C[C@H](C)[C@@H](CN(C)C(=O)Nc2ccc(C(F)(F)F)cc2)Oc2ccc(NC(=O)C3CCCCC3)cc2CC1=O` was “inactive”; that for `C[C@H](CO)N1C[C@H](C)[C@@H](CN(C)CC2CCCCC2)OCCCC[C@H](C)Oc2ccc(NC(=O)c3ccncc3)cc2C1=O` was “inactive”.
The value for `COc1ccc(-c2cnc3c(c2)C(=O)N([C@@H](C)CO)C[C@@H](C)[C@H](CN(C)C(=O)Cc2ccccn2)O3)cc1` was “inactive”; that for `C[C@@H]1CCCCO[C@@H](CN(C)C(=O)Nc2ccc(C(F)(F)F)cc2)[C@H](C)CN([C@@H](C)CO)C(=O)c2cc(NC(=O)NC3CCCCC3)ccc2O1` was “inactive”.
The value for `C[C@@H]1CN([C@@H](C)CO)C(=O)c2cc(NC(=O)CCCCCC(=O)Nc3ccccc3N)ccc2O[C@@H](C)CCCCO[C@@H]1CN(C)CC1CCCCC1` was “inactive”; that for `CN(C)CC#Cc1ccc([C@@H]2[C@@H](CO)N3C(=O)CN(C(=O)CN(C)C)C[C@@H]23)cc1` was “inactive”; that for `COc1cc(C2c3cc4c(cc3C(OC3OC5COC(c6cccs6)OC5C(O)C3O)C3COC(=O)C23)OCO4)cc(OC)c1O` (centres undefined) was “active”.
On to `COc1cccc(NC(=O)N2C[C@@H](O)COC[C@H]3O[C@@H](CC(=O)NCc4ccccc4F)CC[C@@H]32)c1`, for which the cytotoxicity call is “inactive”.
The entry for `C=CC[C@H](Nc1ccccc1C)c1ccc(Cl)cc1` is “inactive”; for `CC(=O)N[C@@H]1[C@@H](O)[C@H](O)[C@H](CO)O[C@@H]1O` it is “inactive”.
Regarding `COC1=C2C[C@@H](C)C[C@H](OC)[C@H](O)[C@@H](C)/C=C(\C)[C@H](OC(N)=O)[C@@H](OC)/C=C/C=C(\C)C(=O)NC(=CC1=O)C2=O`, the cytotoxicity call was “active”.
Turning to `C[C@H]1CN([C@@H](C)CO)C(=O)Cc2cc(NS(=O)(=O)c3ccc(Cl)cc3)ccc2O[C@@H]1CN(C)Cc1ccc(-c2ccccc2)cc1`, the cytotoxicity call is “inactive”.
The entry for `NCCn1nc([C@H]2CCN(C(=O)c3csc4c3CCCC4)C2)c2nccnc21` is “inactive”; for `C[C@H](O)C#Cc1ccc2c(c1)O[C@@H](CN(C)C(=O)C1CCCCC1)[C@H](C)CN([C@@H](C)CO)S2(=O)=O` it is “inactive”; for `COc1ccc(NC(=O)Nc2ccc3c(c2)C(=O)N([C@H](C)CO)C[C@H](C)[C@H](CN(C)S(=O)(=O)c2ccc(OC)cc2)OCCCC[C@@H](C)O3)cc1` it is “inactive”.
The value for `COc1ccc(CN(C)C[C@H]2OCCCC[C@@H](C)Oc3ccc(NC(=O)Nc4ccc(F)cc4)cc3C(=O)N([C@@H](C)CO)C[C@@H]2C)cc1` was “active”; that for `C[C@@H]1CCCCO[C@H](CN(C)Cc2ccc(C(F)(F)F)cc2)[C@@H](C)CN([C@@H](C)CO)C(=O)c2cc(NC(=O)C3CCCCC3)ccc2O1` was “active”.
The entry for `O=C(NC1(C(F)(F)F)Oc2cc(Cl)c(Cl)cc2O1)C1=C(N2CCOCC2)/C(=C/c2ccccc2)CC1` is “active”; for `C[C@@H]1CN([C@@H](C)CO)C(=O)c2cc(NC(=O)Nc3cccc4ccccc34)ccc2O[C@@H](C)CCCCO[C@@H]1CN(C)CC1CCCCC1` it is “active”.
For the compound `O=C1C(NS(=O)(=O)c2ccc(Br)cc2)=C(c2ccc(OC(F)(F)F)cc2)C(=O)c2ccccc21`, the cytotoxicity call was “inactive”.
The value for `O=C(N/N=C/[C@H](O)[C@@H](O)[C@@H](O)[C@H](O)C(=O)O)c1ccccn1` was “inactive”.
The value for `C[C@@H]1CCCCO[C@H](CN(C)C(=O)C2CCCCC2)[C@H](C)CN([C@@H](C)CO)C(=O)c2cc(NC(=O)NC3CCCCC3)ccc2O1` was “active”; that for `CCCC#Cc1ccc2c(c1)O[C@@H](CN(C)S(=O)(=O)c1cccc(OC)c1)[C@@H](C)CN([C@@H](C)CO)S2(=O)=O` was “inactive”; that for `O=C(N[C@@H](c1ccccc1)c1ccc2ccccc2n1)C1CCN(C(=O)NC(c2ccccc2)c2ccccc2)CC1` was “inactive”.
The entry for `C[C@H](CO)N1C[C@H](C)[C@@H](CN(C)Cc2ccc(C(F)(F)F)cc2)OCCCC[C@H](C)Oc2ccc(NC(=O)Nc3cccc4ccccc34)cc2C1=O` is “active”; for `C[C@@H]1CN([C@H](C)CO)C(=O)CCCn2cc(nn2)CO[C@@H]1CN(C)S(=O)(=O)c1ccccc1C#N` it is “inactive”; for `C[C@@H]1CCCCO[C@@H](CN(C)CC2CC2)[C@H](C)CN([C@@H](C)CO)C(=O)c2cc(NC(=O)NC3CCCCC3)ccc2O1` it is “inactive”.
`COc1ccc(S(=O)(=O)N(C)C[C@@H]2OCCCC[C@H](C)Oc3ccc(NS(=O)(=O)c4cn(C)cn4)cc3C(=O)N([C@H](C)CO)C[C@@H]2C)cc1`: the cytotoxicity call is “inactive”.
On to `COCCNC(=O)C[C@@H]1CC[C@@H]2[C@H](COc3ccc(NS(=O)(=O)c4ccc(Cl)cc4)cc3C(=O)N2C)O1`, for which the cytotoxicity call is “inactive”.
The entry for `CC(C)c1c(O)ccc2c1CCC1C(C)(C)CCCC21C` (centres undefined) is “inactive”.
The value for `C[C@H](CO)N1C[C@H](C)[C@H](CN(C)Cc2ccc(Oc3ccccc3)cc2)Oc2c(NC(=O)c3nc4ccccc4s3)cccc2C1=O` was “inactive”; that for `C[C@@H]1CN([C@@H](C)CO)C(=O)Cc2cc(NC(=O)Cc3ccccc3)ccc2O[C@@H]1CN(C)S(=O)(=O)c1cccs1` was “active”; that for `C[C@@H]1CCCCO[C@H](CN(C)C(=O)C2CCCCC2)[C@@H](C)CN([C@@H](C)CO)C(=O)c2cc(NS(=O)(=O)c3ccc(F)cc3)ccc2O1` was “inactive”.
With `C[C@H]1CCCCO[C@@H](CN(C)Cc2ccc3c(c2)OCO3)[C@@H](C)CN([C@@H](C)CO)C(=O)c2cc(NS(=O)(=O)c3ccc(Cl)cc3)ccc2O1`, the cytotoxicity call is “inactive”.
The entry for `C[C@H](CO)N1C[C@H](C)[C@H](CN(C)S(=O)(=O)c2ccc3ccccc3c2)OCc2cn(nn2)CCCC1=O` is “inactive”; for `Cc1coc2c1C(=O)C(=O)c1c-2ccc2c1CCCC2(C)C` it is “active”.
The value for `C[C@@H]1CN([C@@H](C)CO)C(=O)Cc2cc(NC(=O)Nc3cccc4ccccc34)ccc2O[C@H]1CN(C)Cc1ccc(-c2ccccc2)cc1` was “inactive”.
The entry for `C[C@@H]1CN([C@H](C)CO)C(=O)Cc2cc(NC(=O)CCN3CCOCC3)ccc2O[C@H]1CN(C)S(=O)(=O)c1ccccc1` is “inactive”; for `CC(C)C(C)C=CC(C)C1CCC2C3=CC=C4CC(O)CCC4(C)C3CCC21C` (centres undefined) it is “inactive”.
In the case of `COc1ccc(CN(C)C[C@H]2Oc3ccc(NC(=O)Nc4ccc(C(F)(F)F)cc4)cc3C(=O)N([C@H](C)CO)C[C@@H]2C)cc1`, the cytotoxicity call is “inactive”.
The entry for `C=CCC[C@H](Cc1ccc(F)cc1)C(=O)OC[C@@H](NC(=O)[C@@H](CC=C)CC(=O)N[C@H](CO)Cc1ccccc1)C(C)(C)C` is “inactive”; for `CN(C)CCCNC(=O)C[C@H]1CC[C@H]2[C@@H](COC[C@@H](O)CN2S(=O)(=O)c2ccccc2)O1` it is “inactive”.
As for `CC[C@H](C)[C@H]1O[C@]2(CC[C@@H]1C)C[C@@H]1C[C@@H](C/C=C(\C)[C@@H](O[C@H]3C[C@H](OC)[C@@H](O[C@H]4C[C@H](OC)[C@@H](O)[C@H](C)O4)[C@H](C)O3)[C@@H](C)/C=C/C=C3\CO[C@@H]4[C@H](O)C(C)=C[C@@H](C(=O)O1)[C@]34O)O2`, the cytotoxicity call was “active”.
The value for `CN(C)C(=O)C[C@@H]1C=C[C@H](NC(=O)C2CC2)[C@@H](CO)O1` was “inactive”.
On to `O=C(O)c1ccc(N[C@@H]2O[C@H](CO)[C@@H](O)[C@H](O)[C@H]2O)cc1`, for which the cytotoxicity call is “inactive”.
As for `C[C@@H]1CCCCO[C@H](CN(C)C(=O)Nc2ccc(C(F)(F)F)cc2)[C@H](C)CN([C@H](C)CO)C(=O)c2cc(NC(=O)Nc3ccc(F)cc3)ccc2O1`, the cytotoxicity call is “inactive”.
